Data from PubChem BioAssay.
For part of these data: Entries with a potency or affinity are not part of this list. Calls of active or inactive are those of the source.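 Rule for the calls, unless noted: active = earlier screen potentiator hit that boosts the TRPC4 ion channel at some dose, with a dose response; inactive = no potentiation, no dose response, or not a prior hit.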

Columns and labels:
[1] = test system: TRPC4 beta (transient receptor potential cation channel C4), mouse; test: activators of mouse TRPC4 channel, confirmation, cell-based, Fluo4 calcium, HEK293 TRPC4beta/mu-opioid, duplicates, 10 µM (AID 2426;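 active = fluorescence ratio normalized to control raised more than 50% in primary screen plus both repeat runs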); conditions: Fluo4 calcium fluorescence, at 10 µM; active compounds read high
[2] = test system: transient receptor potential cation channel C4 beta (TRPC4), mouse; test: activators of mouse TRPC4 channel, confirmation, cell-based, second round, Fluo4, HEK293 TRPC4beta/mu-opioid, 1 µM (AID 2461;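 active = primary screen active and over 50% activation in each of two duplicate runs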); conditions: Fluo4 calcium fluorescence, at 1 µM; active compounds read high
[3] = test system: TRPC4 (transient receptor potential cation channel C4 beta), mouse; test: positive allosteric modulators of mouse TRPC4, confirmation, cell-based, second round, Fluo-4, HEK293 TRPC4beta/mu-opioid, 1 µM (AID 2554;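 active = primary screen hit whose fluorescence ratio, in both repeats, exceeds the weak agonist control mean by 3 SD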); conditions: DAMGO EC20, Fluo-4 calcium flux, at 1 µM; active compounds read high
[4] = test system: TRPC4 beta (transient receptor potential cation channel C4), mouse; test: positive allosteric modulators of mouse TRPC4, confirmation, cell-based, Fluo-4, HEK293 TRPC4beta/mu-opioid (AID 2555;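 active = primary screen hit whose calcium fluorescence ratio, in both repeats, exceeds the weak agonist control mean by 3 SD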); conditions: DAMGO EC20, Fluo-4 calcium flux, at 10 µM; active compounds read high
[5] = molecular target: Short transient receptor potential channel 4 (Mus musculus) (UniProt Q9QUQ5); test: inhibitors of mouse TRPC4 channel, confirmation, cell-based, Fluo4, HEK293 TRPC4beta/mu-opioid (AID 2636;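 active = calcium signal cut by more than 3 SD below the full-agonist control yet still positive, in both repeats and the earlier primary screen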); conditions: DAMGO, Fluo4 calcium flux, at 10 µM; active compounds read high
[6] = molecular target: Short transient receptor potential channel 4 (Mus musculus) (UniProt Q9QUQ5); test: inhibitors of mouse TRPC4 channel, confirmation, cell-based, second round, Fluo4, HEK293 TRPC4beta/mu-opioid, 1 µM (AID 2637;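 active = calcium signal ratio cut to more than 3 SD under the fully stimulated control mean yet still positive, in both repeats and the primary screen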); conditions: Fluo4 calcium flux, DAMGO, at 1 µM; active compounds read high
[7] = molecular target: Short transient receptor potential channel 4 (Mus musculus) (UniProt Q9QUQ5); test: mouse TRPC4 channel activators, dose response, cell-based, HEK293 TRPC4/mu-opioid, Fluo-4 calcium (AID 434937;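 active = primary screen activator hit with a dose response curve and TRPC4 channel activation at any tested dose; inactive = no activation, no dose response, or not a primary hit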)
[8] = molecular target: Short transient receptor potential channel 4 (Mus musculus) (UniProt Q9QUQ5); test: TRPC4 positive allosteric modulators, dose response, cell-based, HEK293 TRPC4/mu-opioid, Fluo-4 calcium, EC20 DAMGO (AID 434941);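 note: calcium entry triggered by an EC20 dose of DAMGO at the co-expressed mu-opioid receptor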
[9] = molecular target: Short transient receptor potential channel 4 (Mus musculus) (UniProt Q9QUQ5); test: mouse TRPC4 channel inhibitors, dose response, cell-based, HEK293 TRPC4/mu-opioid, Fluo-4 calcium (AID 434942;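 active = primary screen inhibitor hit that blocks the TRPC4 channel at some tested dose, yielding a dose curve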)
[10] = molecular target: Short transient receptor potential channel 6 (Mus musculus) (UniProt Q61143); test: inhibition of mouse TRPC6 channel, confirmation, selectivity assay for TRPC4 inhibitor project, cell-based, HEK293, membrane potential dye, duplicate (AID 434948;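 active = active in primary screen and both duplicates, each dropping signal beyond three positive-control SD with fluorescence still positive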); conditions: HEK293 TRPC6, membrane potential dye fluorescence, at 10 µM, stimulated with maximal-effect acetylcholine; active compounds read high
[11] = molecular target: Short transient receptor potential channel 6 (Mus musculus) (UniProt Q61143); test: activation of mouse TRPC6 channel, confirmation, selectivity assay for TRPC4 activator project, cell-based, HEK293, membrane potential dye, duplicate (AID 434950;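 active = membrane potential signal rise above negative control mean plus 3 SD in both duplicates, also active in the earlier TRPC4 screen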;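 for activation: 0% = buffer only wells and 100% = acetylcholine maximal-effect wells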); conditions: HEK293 TRPC6, membrane potential fluorescence, at 10 µM; active compounds read high
[12] = molecular target: Short transient receptor potential channel 6 (Mus musculus) (UniProt Q61143); test: TRPC6 potentiation by TRPC4 potentiator hits, confirmation, selectivity assay for TRPC4 potentiator project, HEK293 cells, membrane potential dye, duplicate (AID 434952;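 active = compound raising the membrane signal above positive-control mean plus 3 SD in both repeats, and a primary screen hit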); conditions: HEK293 TRPC6, membrane potential dye fluorescence, at 10 µM, maximal acetylcholine added after compound; active compounds read high
[13] = molecular target: Short transient receptor potential channel 4 (Mus musculus) (UniProt Q9QUQ5); test: calcium flux activators in TRPC4/5HT1a cells, counter-screen for TRPC4 activator project, cell-based, second counter screen, HEK293 TRPC4/5HT1a, Fluo-4 (AID 434977;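 active = calcium signal rise above buffer-control mean plus 5 SD in both duplicates, and also a hit in the primary screen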); conditions: Fluo-4 calcium flux, at 10 µM; active compounds read high
[14] = calcium flux inhibitors in TRPC4/5HT1a cells, confirmation, counter-screen for TRPC4 inhibitor project, cell-based, second counter screen, HEK293 TRPC4/5HT1a, Fluo-4 (AID 434978;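 active = primary screen active whose calcium signal fell more than 3 SD beyond the full-serotonin control mean in both duplicate plates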;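 for outcome: serotonin given first at submaximal then at maximal dose after compound preincubation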); conditions: Fluo-4 calcium flux, at 10 µM, serotonin added to trigger calcium flux; active compounds read high
[15] = test system: TRPC4 (mouse), co-expressed with 5HT1a in HEK293; test: calcium flux potentiators in TRPC4/5HT1a cells, confirmation, counter-screen for TRPC4 potentiator project, cell-based, second counter screen, HEK293 TRPC4/5HT1a, Fluo-4 (AID 434979;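 active = signal rise over 3 SD above mean of control wells given weak agonist, in both repeats and first screen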); conditions: Fluo-4 calcium flux, at 10 µM, serotonin added at its EC20 dose; active compounds read high
[16] = calcium flux activation in mu-opioid HEK293 cells, confirmation, counter-screen for TRPC4 activator project, cell-based, HEK293 mu-opioid receptor line (AID 449723;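 active = hit in primary screen, with calcium signal over 5 SD above buffer well mean in both duplicates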;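 note: counter screen cells carry the mu-opioid receptor alone and lack TRPC4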); conditions: Fluo-4 calcium fluorescence, at 10 µM; active compounds read high
[17] = calcium flux enhancement in mu-opioid HEK293 cells, confirmation, counter-screen for TRPC4 allosteric potentiator project, cell-based, HEK293 mu-opioid receptor line (AID 449724;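 active = calcium signal rise more than 3 SD above the low-dose agonist control mean, in both duplicate plates and the primary screen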); conditions: Fluo-4 calcium flux, at 10 µM, compound added before EC20 DAMGO stimulus; active compounds read high

Chain of Short transient receptor potential channel 4 (Mus musculus) (Q9QUQ5 whole entry, looked up): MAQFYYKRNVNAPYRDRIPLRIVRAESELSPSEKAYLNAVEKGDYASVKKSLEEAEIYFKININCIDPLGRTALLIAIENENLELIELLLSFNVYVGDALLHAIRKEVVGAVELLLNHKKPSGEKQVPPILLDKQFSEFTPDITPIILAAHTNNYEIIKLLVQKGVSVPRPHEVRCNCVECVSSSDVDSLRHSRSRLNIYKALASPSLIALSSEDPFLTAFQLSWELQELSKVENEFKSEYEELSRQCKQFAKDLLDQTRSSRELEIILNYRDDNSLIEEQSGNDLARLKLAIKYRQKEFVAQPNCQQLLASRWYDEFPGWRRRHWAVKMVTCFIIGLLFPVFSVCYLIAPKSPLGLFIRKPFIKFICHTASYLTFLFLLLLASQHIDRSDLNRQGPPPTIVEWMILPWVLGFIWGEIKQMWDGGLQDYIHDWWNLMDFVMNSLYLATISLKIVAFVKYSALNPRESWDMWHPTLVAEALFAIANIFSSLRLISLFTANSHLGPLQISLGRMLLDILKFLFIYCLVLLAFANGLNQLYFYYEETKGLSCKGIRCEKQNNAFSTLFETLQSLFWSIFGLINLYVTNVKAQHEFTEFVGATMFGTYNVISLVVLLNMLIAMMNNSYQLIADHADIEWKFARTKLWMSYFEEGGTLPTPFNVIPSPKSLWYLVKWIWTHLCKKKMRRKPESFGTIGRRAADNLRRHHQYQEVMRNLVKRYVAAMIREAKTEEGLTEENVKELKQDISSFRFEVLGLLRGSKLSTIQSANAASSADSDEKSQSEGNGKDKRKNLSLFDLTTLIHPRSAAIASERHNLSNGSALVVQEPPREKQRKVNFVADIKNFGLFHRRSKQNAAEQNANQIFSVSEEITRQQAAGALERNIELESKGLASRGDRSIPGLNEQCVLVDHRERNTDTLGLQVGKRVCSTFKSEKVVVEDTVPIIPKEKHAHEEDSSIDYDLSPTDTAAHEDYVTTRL
Chain of Short transient receptor potential channel 6 (Mus musculus) (Q61143 whole entry, looked up): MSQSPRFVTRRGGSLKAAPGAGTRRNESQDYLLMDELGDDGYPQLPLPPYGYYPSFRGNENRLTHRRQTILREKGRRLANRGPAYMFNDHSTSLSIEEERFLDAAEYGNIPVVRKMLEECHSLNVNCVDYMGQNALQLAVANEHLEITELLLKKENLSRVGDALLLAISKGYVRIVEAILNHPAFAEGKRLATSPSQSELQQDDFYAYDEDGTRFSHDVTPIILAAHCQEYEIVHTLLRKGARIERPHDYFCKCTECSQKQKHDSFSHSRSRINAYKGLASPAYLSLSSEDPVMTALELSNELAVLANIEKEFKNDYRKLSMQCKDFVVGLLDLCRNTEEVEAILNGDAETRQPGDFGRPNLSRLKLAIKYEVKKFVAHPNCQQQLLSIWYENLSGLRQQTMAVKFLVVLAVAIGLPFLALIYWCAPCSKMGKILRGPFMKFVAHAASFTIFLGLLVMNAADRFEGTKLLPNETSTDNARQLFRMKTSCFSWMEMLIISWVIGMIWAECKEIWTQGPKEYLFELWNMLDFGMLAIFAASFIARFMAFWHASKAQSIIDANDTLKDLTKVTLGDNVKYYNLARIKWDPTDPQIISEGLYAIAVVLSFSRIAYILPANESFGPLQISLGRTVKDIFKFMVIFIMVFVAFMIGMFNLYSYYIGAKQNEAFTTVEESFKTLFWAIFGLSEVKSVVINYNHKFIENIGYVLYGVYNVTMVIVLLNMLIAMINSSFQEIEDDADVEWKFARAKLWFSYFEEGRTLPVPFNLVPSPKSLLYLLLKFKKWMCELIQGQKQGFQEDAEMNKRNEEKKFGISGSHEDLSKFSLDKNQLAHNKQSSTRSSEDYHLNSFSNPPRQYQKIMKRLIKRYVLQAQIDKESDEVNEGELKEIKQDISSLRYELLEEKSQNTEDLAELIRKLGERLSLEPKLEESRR

CN(C)C(CNc1ccc(C(N)=O)cc1[N+](=O)[O-])c1ccccc1 (stereo not given)
inactive: outcome [1] | outcome [2] | outcome [3] | outcome [4] | outcome [5] | outcome [6] | outcome [7] | outcome [8] | outcome [9] | outcome [10] | outcome [11] | outcome [12] | outcome [13] | outcome [14] | outcome [15] | outcome [16] | outcome [17]

Cc1ccc(C)c(N(CC(=O)NC2CCCC2)C(=O)c2csnn2)c1
active: activation [11] 30%
inactive: outcome [1] | outcome [2] | outcome [3] | outcome [4] | outcome [5] | outcome [6] | outcome [7] | outcome [8] | outcome [9] | outcome [10] | outcome [12] | outcome [13] | outcome [14] | outcome [15] | outcome [16] | outcome [17]

O=C(NC1CCN(Cc2ccccc2)CC1)c1cccc(S(=O)(=O)Nc2cc(C(F)(F)F)ccc2Cl)c1
inactive: outcome [1] | outcome [2] | outcome [4] | outcome [5] | outcome [6] | outcome [7] | outcome [8] | outcome [9] | outcome [10] | outcome [11] | outcome [12] | outcome [13] | outcome [14] | outcome [16] | outcome [17]
active: potentiation [3] 13% | potentiation [15] 22.2%

CCOc1cc2[nH]c(=S)n(C3CC3)c(=O)c2cc1OCC
inactive: outcome [1] | outcome [2] | outcome [3] | outcome [4] | outcome [5] | outcome [6] | outcome [7] | outcome [8] | outcome [9] | outcome [10] | outcome [11] | outcome [12] | outcome [13] | outcome [14] | outcome [15] | outcome [16] | outcome [17]

CC(=NCCN1CCN(C(C)=C2C(=O)c3ccccc3C2=O)CC1)C1=C(O)CC(C)(C)CC1=O
inactive: outcome [1] | outcome [2] | outcome [3] | outcome [4] | outcome [5] | outcome [6] | outcome [7] | outcome [8] | outcome [9] | outcome [10] | outcome [11] | outcome [12] | outcome [13] | outcome [14] | outcome [15] | outcome [16] | outcome [17]

O=C(N/N=C/c1cc2c(cc1Br)OCO2)c1cc2ccccc2o1
active: inhibition [5] 93%
inactive: outcome [1] | outcome [2] | outcome [3] | outcome [4] | outcome [6] | outcome [7] | outcome [8] | outcome [9] | outcome [10] | outcome [11] | outcome [12] | outcome [13] | outcome [14] | outcome [15] | outcome [16] | outcome [17]

Cc1nnc(Sc2cc(NCCCO)c([N+](=O)[O-])c3nonc23)s1
inactive: outcome [1] | outcome [2] | outcome [3] | outcome [4] | outcome [6] | outcome [7] | outcome [8] | outcome [9] | outcome [10] | outcome [11] | outcome [12] | outcome [13] | outcome [14] | outcome [15] | outcome [16] | outcome [17]
active: inhibition [5] 84%

COc1cccc(OCc2cc(C(=O)N3CCN(C)C(c4ccccc4)C3)no2)c1 (stereo not given)
active: potentiation [15] 16.7%
inactive: outcome [1] | outcome [2] | outcome [3] | outcome [4] | outcome [5] | outcome [6] | outcome [7] | outcome [8] | outcome [9] | outcome [10] | outcome [11] | outcome [12] | outcome [13] | outcome [14] | outcome [16] | outcome [17]

Cc1ccc(C[n+]2cccc(-c3ccccc3)c2)c(C)c1
inactive: outcome [1] | outcome [2] | outcome [3] | outcome [4] | outcome [5] | outcome [6] | outcome [7] | outcome [8] | outcome [9] | outcome [10] | outcome [11] | outcome [12] | outcome [13] | outcome [14] | outcome [15] | outcome [16] | outcome [17]

CC1CCC2C(C1)c1sc(=O)[nH]c1SC2(C)C (stereo not given)
inactive: outcome [1] | outcome [2] | outcome [3] | outcome [4] | outcome [5] | outcome [6] | outcome [7] | outcome [8] | outcome [9] | outcome [10] | outcome [11] | outcome [12] | outcome [13] | outcome [14] | outcome [15] | outcome [16] | outcome [17]

Cn1c(N2CCC(C(N)=O)CC2)nc2c1c(=O)n(Cc1ccc(Br)cc1)c(=O)n2C
inactive: outcome [1] | outcome [2] | outcome [3] | outcome [4] | outcome [5] | outcome [6] | outcome [7] | outcome [8] | outcome [9] | outcome [10] | outcome [11] | outcome [12] | outcome [13] | outcome [14] | outcome [15] | outcome [16] | outcome [17]

c1ccc(-c2nc(NCc3cccnc3)c3ccccc3n2)cc1
inactive: outcome [1] | outcome [2] | outcome [3] | outcome [4] | outcome [6] | outcome [7] | outcome [8] | outcome [9] | outcome [10] | outcome [11] | outcome [12] | outcome [13] | outcome [15] | outcome [16] | outcome [17]
active: inhibition [5] 89% | inhibition [14] 36.3%

Cc1ccc(Cn2c(=N)c(C(=O)NCCN3CCOCC3)cc3c(=O)n4ccccc4nc32)cc1
active: potentiation [4] 31%
inactive: outcome [1] | outcome [2] | outcome [3] | outcome [5] | outcome [6] | outcome [7] | outcome [8] | outcome [9] | outcome [10] | outcome [11] | outcome [12] | outcome [13] | outcome [14] | outcome [15] | outcome [16] | outcome [17]

O=S(=O)(Cc1ccccc1)N1CCC(c2nc(-c3cccs3)no2)CC1
active: potentiation [4] 13% | potentiation [15] 11.4%
inactive: outcome [1] | outcome [2] | outcome [3] | outcome [5] | outcome [6] | outcome [7] | outcome [8] | outcome [9] | outcome [10] | outcome [11] | outcome [12] | outcome [13] | outcome [14] | outcome [16] | outcome [17]

CC(C)Oc1cccc(C(=O)NC(=S)Nc2ccc(N3CCN(C)CC3)cc2)c1
inactive: outcome [1] | outcome [2] | outcome [3] | outcome [4] | outcome [5] | outcome [6] | outcome [7] | outcome [8] | outcome [9] | outcome [10] | outcome [11] | outcome [12] | outcome [13] | outcome [14] | outcome [16] | outcome [17]
active: potentiation [15] 16.6%
